Data as given in PubChem BioAssay AID504332 (National Center for Advancing Translational Sciences (NCATS), 2011).
Where “and” joins values, the source holds several entries; their conditions need not be identical. Identical values can stand only once. The whole screen tested about 350,000 compounds, of which about 31,000 (8.9%) were called active. Roughly 15% stayed inconclusive and do not appear here. Calls come from the whole dose curve; as a rule, active = well fitted inhibition curve with a large enough effect; inconclusive = small, poorly fitted or top-dose-only effect; inactive = no such curve, though single readings can be large or run the other way. The list comes from a sample in which actives are over-represented; it also holds similar structures and randomly drawn compounds.

biological target: Histone-lysine N-methyltransferase EHMT2 (Homo sapiens) (UniProt Q96KQ7); assay: qHTS Assay for Inhibitors of Histone Lysine Methyltransferase G9a; conditions: G9a H3K9 monomethylation, AlphaScreen, 2 h; series mostly up to 59 µM; note: nearly all actives have a fitted effect of over 75% in size
Summary of the method: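 Methyltransferase reactions run at room temperature for 2 h (20 nM enzyme, 500 nM biotin-H3K9 peptide, 20 uM SAM) after a 15 min compound preincubation; product detected by AlphaScreen beads and anti-H3K9me1 antibody.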
% is set by controls: 0 for no effect and ±100 for the full control effect; potency is the fitted concentration of half-maximal effect.

Sequence of Histone-lysine N-methyltransferase EHMT2 (Homo sapiens) (Q96KQ7 913-1193 limits assumed): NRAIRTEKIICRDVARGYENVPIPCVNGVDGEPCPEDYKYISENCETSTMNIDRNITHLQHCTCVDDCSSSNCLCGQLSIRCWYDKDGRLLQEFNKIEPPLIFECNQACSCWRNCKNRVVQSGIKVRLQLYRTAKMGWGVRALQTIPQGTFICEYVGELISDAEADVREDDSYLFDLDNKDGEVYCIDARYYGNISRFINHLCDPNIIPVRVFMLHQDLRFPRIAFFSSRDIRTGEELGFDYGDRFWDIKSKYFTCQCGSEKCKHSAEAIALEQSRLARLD

Potency, inactive:
CCOc1ccc(CC(=O)NCCc2csc3nc(-c4ccccc4F)nn23)cc1
CC(C)c1nnc(NC(=O)COC(=O)/C=C/c2ccc([N+](=O)[O-])cc2)s1
Cc1ccc2nc(COc3ccccc3NC(=O)Nc3ccc(F)c(Cl)c3)cc(=O)n2c1
CCCCN(C)c1nnc(NC(=O)Nc2ccc(Br)c(C)c2)s1
CCCCn1cc(S(=O)(=O)c2ccc(OCC)cc2)c(=O)c2cc(OC)c(OC)cc21
Cc1cc(S(=O)(=O)N2CCOCC2)ccc1OCC(=O)Nc1cccc(C(F)(F)F)c1
NC(=O)N/N=C\c1cccs1
CCCn1c(C)cc(/C=C(\C#N)C(=O)OCC(=O)N(C)c2c(N)n(Cc3ccccc3)c(=O)[nH]c2=O)c1C
CCc1ccc2nc(N(CCCN(C)C)C(=O)c3ccc4c(c3)OCCO4)sc2c1
CCCN(CCC)C(=O)C1CCCN(c2ncnc3c2nc2n3CCCCC2)C1 (centres undefined)
O=C(c1ccc(-n2cnnn2)cc1)N1CCN(C(c2ccccc2)c2ccccc2)CC1
CC/C(=N\NC(=O)c1c(C)nc2ccccn12)c1ccc(Cl)cc1
COc1cc(C(=O)OCC(=O)N(CC(C)C)C2CCS(=O)(=O)C2)ccc1OCC(C)C (centres undefined)
N#Cc1ccc(C(c2nnnn2CCc2ccccc2)N2CCCCCC2)cc1 (centres undefined)
Cc1nc2sc(C)c(C)n2c(=O)c1S(=O)(=O)NCCc1ccc(Cl)cc1
COc1ccnc2c1c(=O)n(Cc1cccc(F)c1)c(=O)n2C
CCOc1ccc(N2C(=O)CN(c3cccc4ccccc34)C2=S)cc1
O=C(CC1N=C2c3ccccc3N=C(SCc3cccc(Cl)c3)N2C1=O)NCc1ccc2c(c1)OCO2 (centres undefined)
CCc1nnc(SCc2c(F)cccc2Cl)c2cc3sccc3n12
COc1cccc(CNC(=O)C(NS(=O)(=O)c2ccc3nc(C)sc3c2)C(C)C)c1 (centres undefined)
COc1ccc(CNC(=O)CC2Oc3ccc(C)cc3NC2=O)cc1 (centres undefined)
CCOc1ccc(NC(=O)C(=O)NCCc2csc3nc(-c4ccccc4F)nn23)cc1
CCCN1CCc2nc(N3CCN(C)CC3)ncc2C1
O=C(c1cccc(Br)c1)N1CCN(Cc2cc(=O)n3nc(-c4ccccc4)sc3n2)CC1
CCS(=O)(=O)c1ccc(-c2cccc(NC(=O)c3ccc(Br)o3)c2)nn1
O=C(O)c1ccccc1C(=O)Nc1ccccc1[N+](=O)[O-]
COc1ccc(-c2nc3sc(CCNC(=O)C(C)(C)C)c(C)n3n2)cc1
Cc1ccc(Cn2c(=N)c(S(=O)(=O)c3ccc(C)cc3)cc3c(=O)n4ccccc4nc32)cc1
CCOCCCN1C(=O)C2C(C(=O)Nc3ccc(OCC)cc3)C3C=CC2(O3)C1C(=O)NC1CCCCC1 (centres undefined)
COC(=O)c1nn(-c2cccc(Cl)c2)ccc1=O
CC(C)c1ccc(NC2CCCN(C(=O)c3ccncc3)C2)cc1 (centres undefined)
Cc1cccc(Cn2c(CN3CCC(C(=O)NCc4ccccc4Cl)CC3)cc3ccccc32)c1
COc1cc(NC(=O)CN2CCN(S(=O)(=O)c3ccc(Br)cc3)CC2)cc(OC)c1
CC1CN(C(=O)c2ccccc2NS(=O)(=O)c2cccc([N+](=O)[O-])c2)CC(C)O1 (centres undefined)
CC(=O)N1CCCc2cc(S(=O)(=O)Nc3ccc(Cl)cc3F)ccc21
Cc1ccc(-c2nn(CCC(=O)Nc3ccc(Cl)c(Cl)c3)c(=O)c3ccccc23)cc1
CC(=O)N1CCSc2ccc(S(=O)(=O)N3CCC(C)CC3)cc21
O=C(COC(=O)CNS(=O)(=O)c1ccc(F)c(F)c1F)NC1CCCC1
COc1ccc2c(c1)c(C(=O)N/N=C/c1cccs1)c(C)n2C
Cc1cccc(N=C2NN=C(c3c[nH]c4ccccc34)CS2)c1
COc1ccccc1CNc1ccc(-c2nc(-c3ccccc3C)no2)cc1[N+](=O)[O-]
CCOC(=O)c1ccc(NC(=O)CCS(=O)(=O)c2ccc3c(c2)oc(=O)n3C)cc1

Potency, active:
COc1ccc(CS(=O)/C(Cl)=C(/Cl)C(=O)Nc2ccc(OC)nc2)cc1 (centres undefined) 11.2 µM
COC(=O)c1cccc(-n2[nH]nnc2=S)c1 8.91 µM
Cc1ccccc1-c1n[nH]c(=S)n1C 10 µM
CCN1C(=O)c2cccc3c(S(=O)(=O)Nc4ccccc4O)ccc1c23 44.7 µM
CN(C)c1nc(=Nc2cccc(Cl)c2)ss1 6.31 µM
CCOC(=O)C1CCN(Cc2ccc(-c3ccccc3)cc2)CC1 28.2 µM
Cc1ccc(Cl)cc1N1CCN(C(=O)c2cccc3c(=O)c(C)c(-c4ccccc4)oc23)CC1 7.94 µM
Cc1cc(C)c(C2C3=C(Nc4c2c(C)nn4-c2ccccn2)c2ccccc2C3=O)c(C)c1 (centres undefined) 11.2 µM
COc1ccc(N=Cc2c(O)[nH]c3ccccc23)cc1OC 50.1 µM
CCc1nc(C)cn1S(=O)(=O)c1cc(OC)c(C)cc1C 44.7 µM
Oc1c(C=Nc2cccc3nsnc23)ccc2ccccc12 2.24 µM
Cc1cccc(NC(=O)CSc2nnc(NC(=O)CN3CCOCC3)s2)c1 7.08 µM
N#C/C(=C/c1ccc(N2CCCCC2)o1)C(=O)NCCc1c[nH]c2ccccc12 31.6 µM

activity, negative = inhibition, inactive:
C=CCNC(=S)N1CCc2[nH]c3ccccc3c2C1 0.317% [at 102 µM]
COc1ccccc1N1CCN(S(=O)(=O)c2ccc(Cl)cc2)CC1 -9.73% [at 102 µM]
CCOC(=O)c1cc2ccccc2n1CC(=O)c1ccccc1 -0.017% [at 102 µM]
Cc1ccc(NC(=O)c2ccccn2)cc1S(=O)(=O)N1CCOCC1 3.07% [at 102 µM]
CCN(CC(=O)NCc1ccc(Cl)cc1)C(=O)c1c(C)noc1C -126% [at 12.7 µM]
COc1ccc(C(CNC(=O)c2ccc(S(=O)(=O)Nc3ccccc3C)cc2)N2CCOCC2)cc1 (centres undefined) 19% [at 2.33 µM]
Cc1ccc(-c2csc(NC(=O)Cc3cccs3)n2)cc1C -13.1% [at 102 µM]
COc1cccc(-c2ccc3c(c2)S(=O)(=O)c2cccc(C(=O)O)c2C3=O)c1OC -17.9% [at 0.501 µM]
O=c1[nH]c(=O)c2nc3ccccc3nc2[nH]1 -3.42% [at 12.7 µM] and 46.4% [at 12.7 µM]
